The campaign covered roughly 5,500 compounds. About 2,000 (36%) were called active. Not shown: some 18% with an inconclusive outcome. Cut-off read from the data, not from the text of the source: active = normalized growth mostly below about 0.91 (no sharp cut-off); inconclusive = no clear call, values can overlap the other calls; inactive = mostly above about 0.92. The list shows a part of the results.
Assay: chemical genetic growth profiling, strain panel (AID 1159580);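 note: tested at 20 µM; growth read once vehicle control cultures reached saturation at 30 °C; 1 = growth at the plate median or of vehicle wells; lower values mean less growth of the strain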
Conditions: growth OD

Measured: normalized growth

NC[C@H]1O[C@H](O[C@H]2C(O[C@@H]3O[C@H](CO)[C@@H](O)[C@H]3O)[C@@H](O)[C@H](N)C[C@@H]2N)[C@H](N)[C@@H](O)[C@@H]1O (some centres not stated)
inactive: S. cerevisiae deletion strains, locus YJR075W, strain HOC1, hits give low values 0.987 | S. cerevisiae deletion strains, locus YKL009W, strain mrt4, hits give low values 0.995 | S. cerevisiae deletion strains, locus YKL068W, hits give low values 0.99 | S. cerevisiae deletion strains, locus YKL085W, strain MDH1 (second series), hits give low values 1 | S. cerevisiae deletion strains, locus YKL085W, strain MDH1, hits give low values 1 | S. cerevisiae deletion strains, locus YKL160W, strain elf1, hits give low values 1.01 | S. cerevisiae deletion strains, locus YKL190W, strain CNB1, hits give low values 1.02 | S. cerevisiae deletion strains, locus YKR001C, strain vps1, hits give low values 0.976 | S. cerevisiae deletion strains, locus YKR026C, strain gcn3, hits give low values 0.982 | S. cerevisiae deletion strains, locus YKR091W, strain srl3, hits give low values 0.993 | S. cerevisiae deletion strains, locus YLL001W, strain dnm1, hits give low values 1 | S. cerevisiae deletion strains, locus YLL026W, hits give low values 0.984 | S. cerevisiae deletion strains, locus YLL041C, strain sdh2, hits give low values 0.995 | S. cerevisiae deletion strains, locus YLR027C, strain aat2, hits give low values 1 | S. cerevisiae deletion strains, locus YLR039C, strain RIC1, hits give low values 0.989 | S. cerevisiae deletion strains, locus YLR058C, strain SHM2, hits give low values 0.99 | S. cerevisiae deletion strains, locus YLR102C, strain apc9, hits give low values 0.999 | S. cerevisiae deletion strains, locus YLR113W, strain HOG1, hits give low values 1.03 | S. cerevisiae deletion strains, locus YLR221C, strain rsa3, hits give low values 1 | S. cerevisiae deletion strains, locus YLR258W, strain gsy2, hits give low values 0.995 | S. cerevisiae deletion strains, locus YLR262C, strain YPT6 (second series), hits give low values 1.01 | S. cerevisiae deletion strains, locus YLR262C, strain YPT6, hits give low values 0.997 | S. cerevisiae deletion strains, locus YLR268W, strain sec22, hits give low values 0.955 | S. cerevisiae deletion strains, locus YLR320W, strain mms22, hits give low values 0.991 | S. cerevisiae deletion strains, locus YLR330W, strain CHS5, hits give low values 0.997 | S. cerevisiae deletion strains, locus YLR342W, strain FKS1 (second series), hits give low values 1.03 | S. cerevisiae deletion strains, locus YLR342W, strain FKS1, hits give low values 1 | S. cerevisiae deletion strains, locus YLR357W, strain rsc2, hits give low values 0.967 | S. cerevisiae deletion strains, locus YLR370C, strain arc18, hits give low values 0.998 | S. cerevisiae deletion strains, locus YLR371W, strain rom2, hits give low values 0.987 | S. cerevisiae deletion strains, locus YLR384C, strain iki3, hits give low values 0.985 | S. cerevisiae deletion strains, locus YLR418C, strain cdc73, hits give low values 0.975 | S. cerevisiae deletion strains, locus YML016C, strain PPZ1, hits give low values 0.992 | S. cerevisiae deletion strains, locus YML032C, strain rad52, hits give low values 0.979 | S. cerevisiae deletion strains, locus YML120C, strain ndi1, hits give low values 1.01 | S. cerevisiae deletion strains, locus YML124C, strain tub3, hits give low values 0.993 | S. cerevisiae deletion strains, locus YMR058W, strain fet3, hits give low values 1 | S. cerevisiae deletion strains, locus YMR078C, strain ctf18, hits give low values 0.99 | S. cerevisiae deletion strains, locus YMR125W, strain sto1, hits give low values 0.963 | S. cerevisiae deletion strains, locus YMR129W, hits give low values 0.981 | S. cerevisiae deletion strains, locus YMR205C, strain PFK2, hits give low values 0.962 | S. cerevisiae deletion strains, locus YMR223W, strain ubp8, hits give low values 1.01 | S. cerevisiae deletion strains, locus YMR231W, strain pep5, hits give low values 1 | S. cerevisiae deletion strains, locus YMR263W, strain SAP30, hits give low values 0.995 | S. cerevisiae deletion strains, locus YMR307W, strain GAS1, hits give low values 0.997 | S. cerevisiae deletion strains, locus YNL067W, strain RPL9B, hits give low values 0.984 | S. cerevisiae deletion strains, locus YNL071W, strain lat1, hits give low values 1.01 | S. cerevisiae deletion strains, locus YNL128W, strain TEP1, hits give low values 0.994 | S. cerevisiae deletion strains, locus YNL153C, strain GIM3, hits give low values 0.993 | S. cerevisiae deletion strains, locus YNL183C, strain NPR1, hits give low values 0.974 | S. cerevisiae deletion strains, locus YNL209W, strain ssb2, hits give low values 1 | S. cerevisiae deletion strains, locus YNL233W, strain BNI4, hits give low values 0.981 | S. cerevisiae deletion strains, locus YNL248C, strain rpa49, hits give low values 1.01 | S. cerevisiae deletion strains, locus YNL250W, strain rad50, hits give low values 0.987 | S. cerevisiae deletion strains, locus YNL271C, strain bni1, hits give low values 0.99 | S. cerevisiae deletion strains, locus YNL298W, strain CLA4, hits give low values 0.981 | S. cerevisiae deletion strains, locus YNL307C, strain MCK1, hits give low values 0.989 | S. cerevisiae deletion strains, locus YNL322C, strain KRE1 (second series), hits give low values 0.987 | S. cerevisiae deletion strains, locus YNL322C, strain KRE1, hits give low values 1 | S. cerevisiae deletion strains, locus YNR049C, strain mso1, hits give low values 0.997 | S. cerevisiae deletion strains, locus YNR052C, strain pop2, hits give low values 0.992 | S. cerevisiae deletion strains, locus YOL006C, strain TOP1, hits give low values 0.988 | S. cerevisiae deletion strains, locus YOL012C, strain htz1 0.933 | S. cerevisiae deletion strains, locus YOL147C, strain pex11, hits give low values 0.989 | S. cerevisiae deletion strains, locus YOR001W, strain rrp6, hits give low values 1 | S. cerevisiae deletion strains, locus YOR061W, strain CKA2, hits give low values 0.997 | S. cerevisiae deletion strains, locus YOR069W, strain VPS5, hits give low values 0.988 | S. cerevisiae deletion strains, locus YOR070C, strain gyp1, hits give low values 1 | S. cerevisiae deletion strains, locus YOR080W, strain dia2, hits give low values 0.987 | S. cerevisiae deletion strains, locus YOR083W, strain WHI5, hits give low values 1.01 | S. cerevisiae deletion strains, locus YOR106W, strain vam3, hits give low values 1 | S. cerevisiae deletion strains, locus YOR136W, strain idh2, hits give low values 0.995 | S. cerevisiae deletion strains, locus YOR144C, strain elg1, hits give low values 0.985 | S. cerevisiae deletion strains, locus YOR184W, strain ser1, hits give low values 0.975 | S. cerevisiae deletion strains, locus YOR231W, strain MKK1, hits give low values 0.975 | S. cerevisiae deletion strains, locus YOR265W, strain rbl2, hits give low values 0.991 | S. cerevisiae deletion strains, locus YOR270C, strain vph1, hits give low values 1.01 | S. cerevisiae deletion strains, locus YOR290C, strain snf2, hits give low values 0.957 | S. cerevisiae deletion strains, locus YOR316C, strain cot1, hits give low values 0.994 | S. cerevisiae deletion strains, locus YPL051W, strain arl3, hits give low values 1.01 | S. cerevisiae deletion strains, locus YPL055C, strain LGE1, hits give low values 1.04 | S. cerevisiae deletion strains, locus YPL078C, strain atp4, hits give low values 1.01 | S. cerevisiae deletion strains, locus YPL106C, strain sse1, hits give low values 0.951 | S. cerevisiae deletion strains, locus YPL240C, strain hsp82, hits give low values 1.01 | S. cerevisiae deletion strains, locus YPL241C, strain CIN2, hits give low values 1 | S. cerevisiae deletion strains, locus YPL256C, strain CLN2, hits give low values 0.986 | S. cerevisiae deletion strains, locus YPR119W, strain clb2, hits give low values 1 | S. cerevisiae deletion strains, locus YPR141C, strain kar3, hits give low values 0.978 | S. cerevisiae deletion strains, locus YPR163C, strain tif3, hits give low values 0.989 | S. cerevisiae deletion strains, locus YPR167C, strain met16, hits give low values 0.991 | S. cerevisiae deletion strains, strain wtn01, hits give low values 0.956 | S. cerevisiae strains, strain wild type, hits give low values 1

— PubChem BioAssay AID1159580 (chemical genetic matrix, 2015)
